Data published in publication PMC4552634, “A New Set of Chemical Starting Points with Plasmodium falciparum Transmission-Blocking Potential for Antimalarial Drug Discovery” (PLoS ONE, 2015).
Where two headings read alike, the source gives them in different places. The whole screen tested about 13,000 compounds, of which about 3,200 (25%) showed an effect of 50% or more. Some of the results follow.

Test system: P. falciparum stage V gametocytes
Parameters: BacTiter-Glo ATP luminescence viability of purified stage V gametocytes in 384-well plates, per cent inhibition versus DMSO
Conditions: 48 h, 5 µM, inhibitor

Compound | % Inhibition [%] | % Inhibition (% Inhibition) [%]
COc1cc(CN2CCC(C(=O)Nc3ccc(-c4cccc(C)c4)cc3)CC2)ccc1O [TCMDC-124633] | 46.38 | 
CC1(C)S(=O)(=O)CC(O)CS1(=O)=O [TCMDC-131669] | 10.31 | 
O=[N+]([O-])c1cccc(CNC2CCN(Cc3ccc(Cl)c(Cl)c3)CC2)c1 [TCMDC-141200] | 48.14 | 
CN(C)CCN(C)Cc1ccc(-c2cccc(NC(=O)c3cccc(C#N)c3)c2)cc1 [TCMDC-132651] | -77.89 | 
CC(=NNC(=S)NCCc1ccccn1)c1ccccn1 [TCMDC-137895] | 92.63 | 
O=C(C=C1c2ccccc2-c2ccccc21)NC1CCC(CN2CCC(c3c[nH]c4ccccc34)CC2)CC1 (stereo not drawn) [TCMDC-139906] |  | -40.53
COC(=O)c1ccc2nc(-c3ccc(/C=C/C(=O)NC4CCN(Cc5ccccc5)CC4)cc3)[nH]c2c1 [TCMDC-140446] | 84.95 | 
COc1ccccc1CCCON1C(N)=NC(N)=NC1(C)C [TCMDC-131723] | 17.71 | 
Cc1sc(CNCCCNc2cc(=O)c3ccccc3[nH]2)c(I)c1C [TCMDC-140907] | -22.52 | 
NCCCCc1c(-c2ccc(Cl)c(Cl)c2)[nH]c2ccc(Cl)cc12 [TCMDC-125841] | 97.12 | 
Cc1nnsc1C(=O)Nc1cccc(-c2ccc(-c3nc4ccc(C(F)(F)F)cc4[nH]3)cc2)c1 [TCMDC-137088] | 70.24 | 
COc1ccc(-c2ccc(NC(=O)c3cccc(Cl)c3)cc2)cc1CN1CCN(C)CC1 [TCMDC-132526] | 82.79 | 
CC(=O)N1CCN(c2ccc(NC(=O)c3oc(-c4ccccc4)nc3C(F)(F)F)cn2)CC1 [TCMDC-135142] | -12.47 | 
Cc1cccc2c(CON3C(N)=NC(N)=NC3(C)C)cccc12 [TCMDC-131325] | 30.52 | 
O=C(NC1CCN(c2ccnc3cc(Cl)ccc23)C1)c1ccccc1F (stereo not drawn) [TCMDC-133660] | -3.046 | 
O=C(Cc1cc(=O)oc2cc(O)ccc12)N1CCC(CN2CCC(c3c[nH]c4ccccc34)CC2)CC1 [TCMDC-139881] | 9.393 | 
Nc1ncc(-c2ccc(F)cc2)c2ccc(-c3cccc(F)c3)cc12 [TCMDC-134502] | -15.75 | 
CC1=C(C(=O)NC2CCC(CN3CCC(c4c[nH]c5ccccc45)CC3)CC2)Cc2ccccc21 (stereo not drawn) [TCMDC-139765] |  | -59.52
CCN(CC)CCN(Cc1ccc(-c2ccc(C(F)(F)F)cc2)cc1)C(=O)Cn1c(CCc2c(F)cccc2F)nc(=O)c2ccccc21 [TCMDC-140950] | 87.94 | 
CCn1c(-c2nonc2N)nc2c(-c3cccc(NC(=O)NC45CC6CC(CC(C6)C4)C5)c3)ncc(OCCCN)c21 [TCMDC-136246] | 20.74 | 
CCC(C)CN1CCN(c2ccc(NC(=O)c3cccs3)cc2)C(C)C1 (stereo not drawn) [TCMDC-134996] | 6.92 | 
CC1CCCN(c2ccc(NC(=O)c3cccs3)cc2[N+](=O)[O-])C1 (stereo not drawn) [TCMDC-124625] | 1.853 | 
Cc1[nH]c(C)c(Cc2ccc(Oc3ccc(OC(F)(F)F)cc3)cc2)c(=O)c1Br [TCMDC-134530] | -23.78 | 
Cc1nc2nc(N)nc(N)c2c(C)c1Cc1ccc(C#N)cc1 [TCMDC-137653] | -12.58 | 
O=C(Nc1ccc(F)c(Cl)c1)NC1CCN(c2ccnc3cc(Cl)ccc23)C1 (stereo not drawn) [TCMDC-133404] | -39.28 | 
CC1=C(C(=O)NC2CCC(CN3CCC(c4c[nH]c5ccccc45)CC3)CC2)Cc2ccccc21 (stereo not drawn) [TCMDC-139755] |  | 71.55
CC(Nc1nncc(-c2cccc(F)c2)n1)c1ccc(F)cc1 (stereo not drawn) [TCMDC-124683] | -23.73 | 

Compound | % Inhibition [%] | % Inhibition (% Inhibition) [%]
Cc1cc2c(NC(=O)NC3CCN(CCc4ccccc4Cl)CC3)cccc2cn1 [TCMDC-141800] | -1.237 | 
O=C(Nc1ccc(Cn2ncc(N3CCCNCC3)c(Cl)c2=O)cc1)Nc1ccc(-c2ccccc2)cc1 [TCMDC-141928] |  | -32.1
NCc1ccc(-c2ccc3c(N)nccc3c2)cc1 [TCMDC-133718] | 107.3 | 
CC(=O)Nc1cccc(C(=O)Nc2ccc(-c3ccc(-c4nc5cccc(C)c5[nH]4)s3)cc2)c1 [TCMDC-132143] | -2.133 | 
O=C(C=C1c2ccccc2-c2ccccc21)NC1CCC(CN2CCC(c3c[nH]c4ccccc34)CC2)CC1 (stereo not drawn) [TCMDC-139918] |  | -14.57
CCCCCN1C(=O)N(c2ccc(Cl)c(Cl)c2)C(N(O)C(=O)Nc2ccc(Cl)c(Cl)c2)C1(C)C (stereo not drawn) [TCMDC-124134] | 67.16 | 
Cc1cccc2nc(-c3ccc(-c4ccc(CNCCCN5CCCC5=O)cc4)s3)[nH]c12.O=C(O)C(F)(F)F [TCMDC-132755] | 11.61 | 
CCOc1ccc(Nc2cc(C)nc(Nc3ccc(OCC)cc3)n2)cc1 [TCMDC-125772] | -32.28 | 
Cc1cccc2nc(-c3cccc(-c4ccc(CNCc5cccc(N)c5)cc4)c3)[nH]c12.O=C(O)C(F)(F)F [TCMDC-132930] | -5.493 | 
Nc1cccc(C=CC(=O)Nc2ccnc3ccccc23)c1 [TCMDC-139290] | 5.125 | 
COc1ccc(NS(=O)(=O)c2cccc(C(=O)Nc3ccc(C(F)(F)F)cc3)c2)cc1N1CCN(CC(C)C)CC1 [TCMDC-141780] | -61.2 | 
O=C(Nc1nccs1)c1cc(-c2cccnc2)nc2ccc(Br)cc12 [TCMDC-125215] | -12.6 | 
COc1ccc(CN2CCC(CNCCc3ccccc3Cl)CC2)cc1 [TCMDC-141343] | 21.62 | 
CN(CC(=O)Nc1ccc(F)cc1)C(=O)c1ccc(-c2ccc(F)cc2)o1 [TCMDC-125342] | 61.72 | 
COc1ccc2nccc([C@@H](O)CN3CCC(NCCOc4ccc(F)cc4Cl)CC3)c2c1 [TCMDC-140660] | 20.67 | 
CN(Cc1cccc(F)c1)C1CCN(c2cc(NC(=O)c3cccc(F)c3)ccn2)CC1 [TCMDC-135015] | -7.193 | 
CN1CCCC1CCNCc1cccc(-c2cnc(N3CCCC(C)(C)C3)nc2)c1 (stereo not drawn) [TCMDC-133144] | 90.28 | 
Cc1cc(NC(=O)c2ccco2)ccc1OC1CCN(Cc2ccccc2)CC1 [TCMDC-133965] | 12.37 | 
CC(C)(C)c1cc(C(=O)N2CCN(c3cnccn3)CC2)n(Cc2ccccc2)n1 [TCMDC-133778] | 6.708 | 
CCN(CC)CCN(Cc1ccc(-c2ccc(C(F)(F)F)cc2)cc1)C(=O)Cn1cc(CCCc2cccc(F)c2F)c(=O)c2ccccc21 [TCMDC-141331] | 81.22 | 
COc1ccc(CCNCCCCCCNCCc2ccc(Cl)c(Cl)c2)cc1OC [TCMDC-131275] | 106.4 | 
COCCNCc1cccc(-c2cccc(CN(C(=O)Nc3ccccc3)C3CCN(Cc4ccccc4)CC3)c2)c1 [TCMDC-140586] | 56.29 | 
Cc1cccc2nc(-c3ccc(-c4ccc(CNCc5cccc(N)c5)cc4)s3)[nH]c12.O=C(O)C(F)(F)F [TCMDC-132932] | -65.22 | 
COC(=O)[C@@H](NC(=O)[C@H](Cc1ccc(OC)c(OC)c1)Nc1ccc(C#N)c2ccccc12)c1ccc(O)cc1 [TCMDC-136637] | 53.18 | 
CN(c1cc(NC(=O)c2ccc(F)cc2)ccn1)C1CCN(Cc2ccc(C#N)cc2)CC1 [TCMDC-134979] | 11.6 | 
S=C(Nc1cccc(Cl)c1)NC1CCN(c2ccnc3cc(Cl)ccc23)C1 (stereo not drawn) [TCMDC-133400] | 41.6 | 
CN1CCN(Cc2cccc(Nc3nccc(Nc4ccc(Oc5ccccc5)cc4)n3)c2)CC1 [TCMDC-138614] | -13.87 | 
